Source: PubChem (National Center for Advancing Translational Sciences (NCATS))
Most compounds without a hit are left out; they make up all but 3.6% or so of the library.
Sm TGR inh: S. mansoni TGR enzyme inhibition; 360,000 tested, 3% active; Q962Y6; purified TGR, DTNB reduction, TNB absorbance 405 nm; Potency, µM (doses to about 114 µM), most hits filed as inhibitors; note: nearly all actives have a fitted effect of over 60% in size
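Kinetic colorimetric format: TGR-catalysed, NADPH-driven DTNB reduction monitored via TNB absorbance. Enzyme dispensed at 20 nM; compound exposure 15 min at room temperature before reaction start.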
FBPA Giardia inh: blocks Giardia fructose-bisphosphate aldolase activity. purified Giardia FBPA. A8B2U2. 290,000 tested, 0.71% active. Potency, µM (highest dose often 59.6 µM), usual class: inhibitors; note: nearly all actives have a fitted effect of over 55% in size
Target sequence (A8B2U2 whole entry, looked up): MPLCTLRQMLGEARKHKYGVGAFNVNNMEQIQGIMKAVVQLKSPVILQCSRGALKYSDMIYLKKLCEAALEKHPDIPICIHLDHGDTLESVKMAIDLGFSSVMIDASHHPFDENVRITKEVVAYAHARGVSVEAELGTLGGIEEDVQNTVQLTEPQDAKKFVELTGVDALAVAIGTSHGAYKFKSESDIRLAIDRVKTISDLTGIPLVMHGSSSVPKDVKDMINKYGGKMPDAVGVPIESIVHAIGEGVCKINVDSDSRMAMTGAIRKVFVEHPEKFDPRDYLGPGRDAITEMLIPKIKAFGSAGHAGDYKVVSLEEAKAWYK
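Giardia FBPA (40 nM reagent) was preincubated 10 min at RT with compound (up to 57.5 uM final), then substrate plus GAPDH/TPI/NAD/arsenate coupling system with diaphorase/resazurin was added; resorufin fluorescence (525/598 nm) was read after 20 min.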
AmpC inh detg: AmpC beta-lactamase inhibition with detergent present. AmpC hydrolysis of nitrocefin, absorbance 480 nm, 0.01% Triton. 370,000 tested, 0.041% active. P00811. Potency, µM (titrated, usually from 114 µM), most hits filed as inhibitors; note: nearly all actives have a fitted effect of over 25% in size
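20 mM phosphate pH 7.0 + 0.01% (detergent screen) or 0.0001% Triton X-100; 5.3 nM AmpC reagent; cpd preinc 15 min RT; nitrocefin (800 uM stock) to start; A480 q20 s × 4 min; Activity was normalised to no-enzyme and no-compound control wells.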
AmpC inh no detg: blocks E. coli AmpC beta-lactamase in detergent-free assay | P00811 | AmpC nitrocefin hydrolysis, absorbance 480 nm, 0.0001% Triton | Potency, µM (doses to about 57.1 µM), most hits filed as inhibitors | 330,000 tested, 0.52% active | AID 485341; note: nearly all actives have a fitted effect of over 20% in size
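AmpC (5.3 nM in the dispensed reagent) in 20 mM phosphate pH 7.0 with 0.01% (detergent screen) or 0.0001% Triton X-100 was preincubated with compounds for 15 min at room temperature. Nitrocefin was then added from an 800 uM solution, and hydrolysis was followed at 480 nm.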
A number is an active result; . = inactive; ? = inconclusive; / = not tested or not shown. Calls come from the whole dose curve; as a rule, active = well fitted curve in the direction sought with a large enough effect; inconclusive = small, poorly fitted or top-dose-only effect, or another doubt; inactive = no such curve, though single readings can be large; an effect the other way counts as inactive or inconclusive.

SMILES	Sm TGR inh	FBPA Giardia inh	AmpC inh detg	AmpC inh no detg
COc1ccc(CNC(=O)C2CCN(c3nc4ccccc4[nH]3)CC2)cc1OC	.	/	.	/
Cc1ccc(-c2ccc(CCC(=O)O)n2-c2ccc(C(=O)O)cc2)cc1	14µM	.	.	.
O=c1[nH]c(=O)n(Cc2ccco2)c(O)c1C=NC1CC1	.	.	.	.
Cn1c(SCC(=O)N/N=C/C=C\c2ccco2)nc2ccccc21	22µM	.	.	.
CCc1nnc(N/N=C/c2c(Cl)cccc2Cl)n1N	.	?	.	.
CCCc1cc(NCCCN(C)C)n2c(nc3ccccc32)c1C#N	40µM	.	.	.
CC(=O)c1c(C)oc2c1cc(NS(=O)(=O)c1ccc(C(=O)O)cc1)c1ccccc12	.	.	.	.
CCCCN(C(=O)CN1CC(C)OC(C)C1)c1c(N)n(CC(C)C)c(=O)[nH]c1=O (stereo not given)	.	.	.	.
CCNC(=S)N1CCN(Cc2ccccc2)CC1	.	?	.	.
Cc1ccc(-c2nc(CSCC(=O)N3CCN(C(=O)c4ccco4)CC3)c(C)o2)cc1	39.8µM	.	.	.
CC(NC(=O)CCl)c1ccc(Cl)c(Cl)c1 (stereo not given)	15.8µM	.	?	.
FC(F)(F)c1cccc(NC(=S)NC2CCCC2)c1	.	.	.	.
O=C(C=C1SCCS1)/C=C/c1ccco1	7.1µM	.	.	.
CCN1CCN(CCCN(Cc2ccco2)C(=S)Nc2ccc(C)c(Cl)c2)CC1	.	.	.	.
NC(=O)CSc1oc(-c2ccco2)nc1S(=O)(=O)c1ccc(Br)cc1	17.8µM	.	.	.
CCCCN(C(=O)Cn1ncc(Cl)c(Cl)c1=O)c1c(N)n(CC(C)C)c(=O)[nH]c1=O	4.47µM	.	.	.
C[C@H](CO)N1C[C@H](C)[C@@H](CN(C)S(=O)(=O)c2ccc(F)cc2)Oc2ccc(NC(=O)C3CC3)cc2C1=O	/	/	/	.
Nc1cc(C(F)(F)F)ccc1C(=O)O	.	.	?	.
CCc1cc(CN2CCOCC2)c(NC(=O)c2ccccc2)s1	.	.	.	.
CCC(Cn1nnc2ccccc2c1=O)NC(=O)Nc1ccccc1OC (stereo not given)	.	/	.	/
COc1ccc(C(C(=O)OC(C)CN(C)C)c2ccccc2)cc1 (stereo not given)	.	.	.	.
Cn1nc(-c2ccccc2)nc1-c1ccccc1	.	/	.	.
O=C(NNC(=O)c1ccc(NC(=O)c2ccccc2)cc1)c1ccc(F)cc1	.	.	?	.
Cc1ccc(C2C(/C=C3/SC(=S)NC3=O)=C(c3cccs3)Oc3ccccc32)cc1 (stereo not given)	.	.	.	6.31µM
Cn1c(=O)c2c(ncn2CC(=O)Nc2cc(S(=O)(=O)N3CCCCC3)ccc2Cl)n(C)c1=O	/	/	/	.
SMILES	Sm TGR inh	FBPA Giardia inh	AmpC inh detg	AmpC inh no detg
Cc1ccc(N(Cc2cccs2)C(=O)COc2ccccc2[N+](=O)[O-])cc1	.	/	.	/
Cc1ccc(-n2nnnc2-c2ccccc2)cc1	.	.	.	.
NS(=O)(=O)c1ccc(CCNc2ncnc3c2c(-c2ccccc2)cn3-c2ccc(F)cc2)cc1	.	.	.	4.47µM
COc1cccc(-c2nc(CS(=O)(=O)CC(=O)NC3CCCC3)c(C)o2)c1	45µM	.	.	.
C=CCOc1c(OC)cc(/C=N/Nc2cccc(C(=O)O)c2)c(Br)c1Br	56µM	.	.	.
COc1ccc(N=C2S/C(=C\c3cc(C)n(C)c3C)C(=O)N2CC(C)C)cc1	.	.	?	.
Cc1cccc(NCCC(=O)c2ccc(Br)cc2)c1	5.6µM	.	.	.
Cc1oc(-c2ccccc2)nc1CS(=O)CC(=O)NC1CCCC1 (stereo not given)	7.9µM	.	.	.
NC(=O)CSc1oc(-c2ccco2)nc1S(=O)(=O)c1ccc(Cl)cc1	20µM	.	.	.
CNc1ccc(/C=C/C(=O)c2cccc3ccccc23)cc1[N+](=O)[O-]	.	.	.	28.2µM
O=[N+]1C2=C(CCCC2)N([O-])C12CCCC2	.	.	.	.
CCN(CC(=O)Nc1ccc2c(c1)CCC2)Cc1nc2ccccc2c(=O)[nH]1	50µM	.	.	.
CC(C)Sc1nnc(SCC(=O)NCCCN2CCCC2=O)s1	.	/	.	.
COc1ccc(NC(=O)c2c(NCc3ccc(C)o3)sc3c2CCC(C)C3)cc1 (stereo not given)	10µM	/	.	/
CC1CCCN(S(=O)(=O)c2ccc(C(=O)Nc3nnc(-c4ccccc4Cl)o3)cc2)C1 (stereo not given)	.	?	.	.
COc1ccc(CCNC(=O)CCCn2c(=O)c3ccccc3n(CC(=O)Nc3ccc(C)cc3Cl)c2=O)cc1OC	.	/	.	/
O=C(O)CCc1ccc(-c2ccccc2)n1-c1cccc(O)c1	14µM	.	.	.
CCOc1cc(C2NC(=O)c3c(sc4c3CCN(C)C4)N2)ccc1OC(=O)c1ccccc1Cl (stereo not given)	.	/	.	/
CCN(C(=O)COC(=O)/C=C/c1ccc(C)o1)c1c(N)n(Cc2ccccc2)c(=O)[nH]c1=O	18µM	/	?	.
CCN1CCN(C(c2cccnc2)c2c(NC(=O)c3ccco3)sc(C)c2C)CC1 (stereo not given)	20µM	/	?	.
Cc1ccc(-c2ccc(CCC(=O)O)n2-c2cccc(C(=O)O)c2)cc1	13µM	.	.	.
COc1cc(NC(=S)NC2CC(C)(C)NC(C)(C)C2)cc(OC)c1	.	.	.	.
Cc1ccc(N2C(=O)C3C4C=CC(CC4)C3C2=O)cc1[N+](=O)[O-] (stereo not given)	50µM	.	?	.
COc1ccc(-c2nnc(C3CCN(C(=O)c4ccccc4F)CC3)o2)cc1	.	/	.	/
O=C(CBr)c1ccc([N+](=O)[O-])c(CS(=O)(=O)c2ccc(Cl)cc2)c1	5µM	.	.	.
SMILES	Sm TGR inh	FBPA Giardia inh	AmpC inh detg	AmpC inh no detg
CCCCS(=O)(=O)Nc1ccc(N2CCOCC2)c(S(=O)(=O)N2CCOCC2)c1	.	.	.	.
COc1ccc2c(=O)c3c(=O)n(Cc4ccco4)c(C(C)C)nc3oc2c1	.	.	.	.
Cc1ccc2c(c1)c(=O)c1c3n2CCN(C(=O)CCl)C3CC1 (stereo not given)	3.16µM	?	.	.
COc1ccc(C(=O)N/C(=C\c2cn(S(=O)(=O)N(C)C)c3ccccc23)C(=O)N2CCN(C)CC2)cc1	.	.	?	.
CC(C)CC(NC(=O)CCl)c1ccccc1 (stereo not given)	39.8µM	.	.	.
COc1ccc(/C=N/NC(=S)Nc2ccccc2)cc1COc1ccc(F)cc1	.	.	.	?
CCOC(=O)C(NC(=O)c1cccc(Cl)c1)(Nc1sc2c(c1C(N)=O)CCC2)C(F)(F)F (stereo not given)	40µM	.	?	.
O=C(/C=C/c1ccco1)N(Cc1ccccc1F)C1CCS(=O)(=O)C1 (stereo not given)	10µM	.	.	.
